D3 antag: blocks the human D3 dopamine receptor. AID 652054. max response, negative = inhibition, %. D3R cells, DiscoveRx beta-arrestin luminescence, antagonist mode; stronger effect = lower value. 360,000 tested, 2.5% active; in the data active means max response below about -50%; further: on the % scale 0 is the no-effect control and ±100 the full control effect
Target sequence (P35462 whole entry, looked up): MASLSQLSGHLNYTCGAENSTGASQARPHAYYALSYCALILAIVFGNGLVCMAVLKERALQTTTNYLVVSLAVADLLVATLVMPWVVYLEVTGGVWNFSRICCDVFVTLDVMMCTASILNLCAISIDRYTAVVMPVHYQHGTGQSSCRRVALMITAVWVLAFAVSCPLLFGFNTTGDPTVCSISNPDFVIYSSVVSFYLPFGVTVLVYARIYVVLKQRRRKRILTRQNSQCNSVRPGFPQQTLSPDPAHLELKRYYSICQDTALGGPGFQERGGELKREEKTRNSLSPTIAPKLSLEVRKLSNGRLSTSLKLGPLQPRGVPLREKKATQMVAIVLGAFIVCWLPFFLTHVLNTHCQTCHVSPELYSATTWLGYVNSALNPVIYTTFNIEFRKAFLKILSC
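Cells expressing the human receptor were seeded at 1500 cells/well, incubated overnight at 37 degrees C in 5% CO2, then exposed to library compounds with dopamine controls for 90 minutes at 37 degrees C before luminescent detection.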
D1 agonist: human D1 receptor agonism | HEK293 T-REx D1 cells, calcium flux, agonist mode | 360,000 tested, 1% active | P21728 | activation, % at 2 µM; in the data active means activation above about 30%; further: 0% is about no effect
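Tetracycline-induced HEK293 TREx D1 cells, force-coupled to calcium signalling, were dye-loaded with a no-wash calcium kit. Compound was pin-added after a 10 s baseline. Fluorescence was read kinetically at 1 cycle/s for 180 s, with calcium rises flagged as agonism.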
D3 ag: D3 dopamine receptor (human) agonism; P35462; D3R DiscoveRx beta-arrestin cells, luminescence, 90 min; max activation, %; 410,000 tested, 0.58% active; AID 652048; in the data active means max activation above about 30%; further: 0% is about no effect
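Cells at 1500/well, incubated overnight, then treated with pinned compounds (dopamine as control) for 90 min at 37 degrees C. DiscoveRx reagent added for 30 - 60 minutes at room temperature; luminescence read.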
D1 antagonist: human D1 dopamine receptor antagonism | P21728 | 360,000 tested, 3.2% active | HEK293 TREx D1 cells, calcium flux, dopamine EC80; stronger effect = lower value | activity change, negative = inhibition, % at 10 µM; in the data active means activity change below about -30%; further: on the % scale 0 is the no-effect control and ±100 the full control effect
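Calcium flux readout: force-coupled, inducible Hek293 Trex D1 line, cells induced overnight at 30 C with tetracycline, dye-loaded 30–90 min at RT. Antagonism scored against EC80 dopamine challenge given 180 s after compound.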
D1 PAM: human D1 dopamine receptor positive modulation | P21728 | HEK293 TREx D1 cells, calcium flux, dopamine EC20 potentiation | potentiation, % at 10 µM | 360,000 tested, 0.036% active | AID 504651; in the data active means potentiation above about 30%; further: 0% is about no effect
Active calls of the source: *; u = inconclusive; x = no result given. The list is not random: actives were taken first. Their share in the collection is about 6.1%.

SMILES	D3 antag	D1 agonist	D3 ag	D1 antagonist	D1 PAM
CCc1ccc(S(=O)(=O)Nc2ccc(N3CCN(C)CC3)cc2)cc1	-82*	9	-9	0	-1
O=C(c1ccc(F)cc1)C(CCCCCC(CN1CCOCC1)C(=O)c1ccc(F)cc1)CN1CCOCC1 (stereo unspecified)	-58*	6	-13	1	0
Cc1cc(C)cc(N=Cc2[nH]c3ccc(Br)c(Cl)c3c2O)c1	u	55*	-4	-4	-4
O=C(COc1ccc2cc(Br)ccc2c1)N1CCCC1	-10	1	1	-4	-6
CCn1ccnc1CNC(=O)c1ccc2oc(CCCc3ccccc3)nc2c1	-51*	13	-15	4	-10
O=c1c2[nH]c3cc(Br)sc3c2cnn1Cc1ccccc1F	x	2	x	6	3
COc1cc(SSc2cc(OC)cc([N+](=O)[O-])c2N)c(N)c([N+](=O)[O-])c1	-77*	2	-25	-21	6
CCOC(=O)C1=C(C)NC(SCC(N)=O)=C(C#N)C1c1cccs1 (stereo unspecified)	-14	2	-21	35	-5
CCN(CC)c1nn2c(=O)c(C(=O)NCc3ccc(OC)cc3OC)cnc2s1	x	0	-14	-7	-5
Cc1ccc(N(CC(O)CN2CCCCC2)S(=O)(=O)c2ccccc2)cc1 (stereo unspecified)	-77*	4	-19	-17	4
O=C1Cc2ccccc2Sc2cc(OCCCN3CCCCC3)ccc21	-53*	14	-6	-9	-10
NC1=NC(=Nc2ccc(Br)cc2)c2ccccc21	-6	-1	2	-33*	-10
O=C(Nc1cc(Cl)ccn1)C1CCN(S(=O)(=O)c2cccs2)CC1	-6	5	-2	-31*	-15
COc1ccc(CNC(=O)c2ccc(CN3C(=O)C(C)=C(c4ccc(C)cc4)S3(=O)=O)cc2)cc1	x	9	-5	-3	-4
CCOC(=O)c1ccccc1NC(=O)c1cc2c(s1)-c1c(C)cccc1OC2	x	1	-7	5	-6
Cc1ccc(CNC(=O)c2ccc(OCC3CCCO3)cc2)cc1 (stereo unspecified)	8	2	-3	-71*	-6
COc1ccc(C(=O)NCCN2CCN(C(=O)c3ccc(OC)cc3)CC2)cc1	-83*	1	-15	1	3
c1cc2c(cc1CN1CCN(C3CCCCCC3)CC1)OCO2	-51*	2	-16	-19	-1
CC1=NN(c2ccc(C)cc2)C(=O)/C1=C\C=C\c1ccccc1	6	1	6	10	-1
COC(=O)c1ccc2c(c1)C(C)(C)C(/C=C/c1ccc(OC)c(OC)c1OC)=[N+]2C	-88*	5	-21	-2	-7
COc1cc(/C=N/Nc2nc(Nc3ccccc3)nc(-n3nc(C)cc3C)n2)cc(OC)c1OC	1	0	17	1	0
Cc1ccccc1NC(=S)NCCC(c1ccccc1)c1ccccc1	-60*	4	-23	-8	-8
COc1ccc(OC)c(/C=N/N=C(\N)c2nonc2N)c1	0	1	5	-30*	-3
COc1cc(CN(C)C)cc(C=O)c1O	3	0	-3	-15	-1
CCCCN(C)C(=O)C1CCCN(c2ncnc3onc(C)c23)C1 (stereo unspecified)	x	22	-6	-22	-7
SMILES	D3 antag	D1 agonist	D3 ag	D1 antagonist	D1 PAM
COc1cc(S(=O)(=O)N2CCC(C(N)=O)CC2)c(C)cc1C	-104*	-3	-15	-8	1
Cc1ccc(S(=O)(=O)N2CCCCC2)cc1NC(=O)COC(=O)C1CC2C=CC1C2 (stereo unspecified)	0	1	15	-5	1
Fc1ccccc1NC(=S)N/N=C/c1ccccc1Br	-79*	-3	-20	34	1
Cc1ccc(Oc2cc([N+](=O)[O-])cc3c2C(=O)Nc2ccccc2O3)cc1	-12	7	49*	-6	-3
COc1ccc(C(CNC(=O)c2ccccc2C)N2CCCC2)cc1 (stereo unspecified)	-85*	1	-34	5	-2
Cc1ccc(Cl)cc1-n1c(=O)cc(N2CCN(c3ccccc3)CC2)[nH]c1=O	x	0	3	-29	-2
Cc1ccccc1N1CC(c2nc3ccccc3n2Cc2ccc(Br)cc2)CC1=O (stereo unspecified)	x	4	7	1	0
N#Cc1c(C(F)(F)F)cc(-c2cccs2)nc1SCC(=O)Nc1cccc(Br)c1	x	184*	-10	-16	4
Cc1ccc(C)c(NC(=O)CCC(=O)N/N=C/c2cc([N+](=O)[O-])ccc2O)c1	u	0	-6	-13	-7
CCSC1=NCCN1S(=O)(=O)c1ccc2ccccc2c1	-2	1	-1	-31*	-3
Cc1ccc(NC(=O)C(Cc2ccccc2)NS(=O)(=O)c2ccc3c(c2)c(=O)n(C)c(=O)n3C)cc1 (stereo unspecified)	x	3	-11	-7	-4
COc1cc(C2C=C(C34CC5CC(CC(C5)C3)C4)NC(=S)N2)cc(OC)c1OC (stereo unspecified)	-82*	6	-17	0	0
COc1ccc(CN2C(=O)C(C)Oc3ccccc32)cc1 (stereo unspecified)	12	13	0	-35*	6
Cc1cccc(NC(=O)CSc2nc(-c3ccccc3)c(C#N)c(=O)[nH]2)c1C	-63*	1	-5	36	2
CCOc1ccc(CN2CCN(C(=O)c3ccccc3)CC2)cc1	-80*	3	-15	-11	2
CCOc1ccc(NC(=O)CC2C(=O)N(c3ccccc3)C(=O)N2Cc2ccc3c(c2)OCO3)cc1 (stereo unspecified)	x	0	3	-51*	1
O=C(O)c1cc(NCc2ccccc2)ccc1N1CCOCC1	5	3	9	9	-7
O=C(Cc1ccc(Cl)cc1)NCC(c1cccs1)S(=O)(=O)c1ccc(F)cc1 (stereo unspecified)	x	3	1	x	5
O=C1c2cccc3c([N+](=O)[O-])ccc(c23)C(=O)N1Cc1cccnc1	-26	13	-21	-40*	2
CCOc1ccccc1C(=O)NCCCN1CCN(CCCNC(=O)c2ccccc2OCC)CC1	-53*	0	-3	-3	0
CN(C)CCC=C1c2ccccc2CCc2ccccc21	-20	11	-11	-67*	-5
O=C(COCc1cc(-c2cccs2)on1)Nc1cccc(Cl)c1Cl	x	6	-4	14	0
O=C(NCc1ccc(F)cc1)c1nnc(Cc2cccc(F)c2)o1	x	23	3	16	1
Cc1ccc(Cn2cc(CCC(=O)NC3CCCCC3)c3ccccc32)cc1	x	0	13	1	1

Bioassay records: PubChem BioAssay, National Center for Advancing Translational Sciences (NCATS)
